Results reported in PubChem BioAssay (NCATS).
Records with an inconclusive call do not appear. Calls of active or inactive are those of the source. Calls follow the shape of the dose curve; as a rule, active = well fitted cell-killing curve with a large enough effect; inconclusive = small, poorly fitted or top-dose-only effect, or effect the other way; inactive = flat fitted curve, though single readings scatter.

Legend:
Assay in all cases: Primary qHTS to identify gynecologic anti-cancer compounds using libraries of approved drugs and bioactive compounds (AID 1345084); also: nearly all actives have a fitted effect of over 55% in size
[1] = tested on: C33A; conditions: Gynecologic cancer cell panel viability, ATPlite luminescence, 48 h; series mostly up to 57.5 µM
In short: (§1)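 Five-concentration response, 48 h; readout is ATP-driven luciferase luminescence.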

[2] = tested on: CAOV3; conditions: Gynecologic cancer cell panel viability, ATPlite luminescence, 48 h; series mostly up to 57.5 µM
In short: as §1

[3] = tested on: CASKI; conditions: Gynecologic cancer cell panel viability, ATPlite luminescence, 48 h; series mostly up to 57.5 µM
In short: as §1

[4] = tested on: Es-2; conditions: Gynecologic cancer cell panel viability, ATPlite luminescence, 48 h; series mostly up to 57.5 µM
In short: as §1

[5] = tested on: HeLa; conditions: Gynecologic cancer cell panel viability, ATPlite luminescence, 48 h; series mostly up to 57.5 µM
In short: as §1

[6] = tested on: Hek293T; conditions: Gynecologic cancer cell panel viability, ATPlite luminescence, 48 h, control line for the selectivity index; series mostly up to 57.5 µM
In short: as §1

[7] = tested on: JEG-3; conditions: Gynecologic cancer cell panel viability, ATPlite luminescence, 48 h; series mostly up to 57.5 µM
In short: as §1

[8] = tested on: OV90; conditions: Gynecologic cancer cell panel viability, ATPlite luminescence, 48 h; series mostly up to 57.5 µM
In short: as §1

[9] = tested on: PA-1; conditions: Gynecologic cancer cell panel viability, ATPlite luminescence, 48 h; series mostly up to 57.5 µM
In short: as §1

[10] = tested on: SKOV3; conditions: Gynecologic cancer cell panel viability, ATPlite luminescence, 48 h; series mostly up to 57.5 µM
In short: as §1

[11] = tested on: Tov-21-G; conditions: Gynecologic cancer cell panel viability, ATPlite luminescence, 48 h; series mostly up to 57.5 µM
In short: as §1

[12] = tested on: Tov112D; conditions: Gynecologic cancer cell panel viability, ATPlite luminescence, 48 h; series mostly up to 57.5 µM
In short: as §1
% is scaled to controls: 0 for no effect and ±100 for the full control effect.

COC(=O)CC1(O)C(=O)Nc2ccccc21 (stereo not given)
inactive: Potency [1] | Potency [2] | Potency [3] | Potency [4] | Potency [5] | Potency [6] | Potency [7] | Potency [8] | Potency [9] | Potency [10] | Potency [11] | Potency [12]

CC1=CC(=O)C2C(C)(C)CC(O)CC2(C)C1CO (stereo not given)
inactive: Potency [1] | Potency [2] | Potency [3] | Potency [4] | Potency [5] | Potency [6] | Potency [7] | Potency [8] | Potency [9] | Potency [10] | Potency [11] | Potency [12]

C[C@@H]1CCC2C(C)(C)[C@H](O)CC[C@]2(C)[C@@]12Cc1c(O)cc3c(c1O2)CN(CCO)C3=O (stereo not given in full)
inactive: Potency [1] | Potency [2] | Potency [3] | Potency [4] | Potency [5] | Potency [6] | Potency [7] | Potency [8] | Potency [9] | Potency [10] | Potency [11] | Potency [12]

O=C(/C=C/c1ccc(O)c(O)c1)OCc1ccccc1O[C@@H]1O[C@H](CO)[C@@H](O)[C@H](O)[C@H]1O
inactive: Potency [1] | Potency [2] | Potency [3] | Potency [4] | Potency [5] | Potency [6] | Potency [7] | Potency [8] | Potency [9] | Potency [10] | Potency [11] | Potency [12]

Cc1cc(O)cc(Oc2cc(C)c(C(=O)O)c(O)c2)c1
inactive: Potency [1] | Potency [2] | Potency [3] | Potency [4] | Potency [5] | Potency [6] | Potency [7] | Potency [8] | Potency [9] | Potency [10] | Potency [11] | Potency [12]

COc1cc(C2OCC3C(c4ccc(OC5OC(CO)C(O)C(O)C5O)c(OC)c4)OCC23)ccc1O (stereo not given)
inactive: Potency [1] | Potency [2] | Potency [3] | Potency [4] | Potency [5] | Potency [6] | Potency [7] | Potency [8] | Potency [9] | Potency [10] | Potency [11] | Potency [12]

O=c1c2ccccc2nc2n1CCC2O (stereo not given)
inactive: Potency [1] | Potency [2] | Potency [3] | Potency [4] | Potency [5] | Potency [6] | Potency [7] | Potency [8] | Potency [9] | Potency [10] | Potency [11] | Potency [12]

COC(=O)C[C@@H]1C(C(=O)O)=CO[C@@H](O[C@@H]2O[C@H](CO)[C@@H](O)[C@H](O)[C@H]2O)/C1=C\COC(=O)/C=C\c1ccccc1
inactive: Potency [1] | Potency [2] | Potency [3] | Potency [4] | Potency [5] | Potency [6] | Potency [7] | Potency [8] | Potency [9] | Potency [10] | Potency [11] | Potency [12]

CCOc1nc2cccc(C(=O)O)c2n1Cc1ccc(-c2ccccc2-c2noc(=O)[nH]2)cc1
inactive: Potency [1] | Potency [2] | Potency [3] | Potency [4] | Potency [5] | Potency [6] | Potency [7] | Potency [8] | Potency [9] | Potency [10] | Potency [11] | Potency [12]

C=CC1(C)CC(O)C2(CCC3C(C)(C(=O)O)CCCC3(C)C2=O)C1 (stereo not given)
inactive: Potency [1] | Potency [2] | Potency [3] | Potency [4] | Potency [5] | Potency [6] | Potency [7] | Potency [8] | Potency [9] | Potency [10] | Potency [11] | Potency [12]

C=C1CC23CCC4[C@@](C)(CCC[C@@]4(C)C(=O)O)C2CCC1C3 (stereo not given in full)
inactive: Potency [1] | Potency [2] | Potency [3] | Potency [4] | Potency [5] | Potency [6] | Potency [7] | Potency [8] | Potency [9] | Potency [10] | Potency [11] | Potency [12]

O=C(/C=C/c1ccc(O)cc1)O[C@H]1[C@@H]2C=CO[C@@H](O[C@@H]3O[C@H](CO)[C@@H](O)[C@H](O)[C@H]3O)[C@@H]2[C@@]2(CO)O[C@@H]12
inactive: Potency [1] | Potency [2] | Potency [3] | Potency [4] | Potency [5] | Potency [6] | Potency [7] | Potency [8] | Potency [9] | Potency [10] | Potency [11] | Potency [12]

CO/N=C(/C(=O)N[C@@H]1C(=O)N2C(C(=O)O)=C(CSC(=O)c3ccco3)CS[C@H]12)c1csc(N)n1
inactive: Potency [1] | Potency [2] | Potency [3] | Potency [4] | Potency [5] | Potency [6] | Potency [7] | Potency [8] | Potency [9] | Potency [10] | Potency [11] | Potency [12]

C/C=C(\C)C(=O)O[C@H]1[C@@H](O[C@]2(COC(=O)CC(C)C)O[C@H](COC(=O)C(C)C)[C@@H](OC(C)=O)[C@@H]2O)O[C@H](COC(C)=O)[C@@H](O)[C@@H]1O
inactive: Potency [1] | Potency [2] | Potency [3] | Potency [4] | Potency [5] | Potency [6] | Potency [7] | Potency [8] | Potency [9] | Potency [10] | Potency [11] | Potency [12]

CC(=O)N[C@H]1[C@H](O[C@H]2CC[C@@]3(C)C(CC[C@]4(C)C3CC=C3C5CC(C)(C)CC[C@]5(C(=O)O)[C@H](O[C@@H]5O[C@H](CO)[C@@H](O)[C@H](O)[C@H]5O)C[C@]34C)C2(C)C)O[C@H](CO[C@@H]2OC[C@H](O)[C@H](O)[C@H]2O[C@@H]2OC[C@@H](O)[C@H](O)[C@H]2O)[C@@H](O)[C@@H]1O (stereo not given in full)
inactive: activity change, negative = cytotoxicity [1] -4.04% [at 11.6 µM] | activity change, negative = cytotoxicity [2] 4.01% [at 11.6 µM] | activity change, negative = cytotoxicity [3] -4.68% [at 11.6 µM] | activity change, negative = cytotoxicity [4] -1.11% [at 11.6 µM] | activity change, negative = cytotoxicity [5] 15.9% [at 11.6 µM] | activity change, negative = cytotoxicity [6] -2.94% [at 11.6 µM] | activity change, negative = cytotoxicity [7] -2.88% [at 11.6 µM] | activity change, negative = cytotoxicity [8] -0.313% [at 11.6 µM] | activity change, negative = cytotoxicity [9] -6.75% [at 11.6 µM] | activity change, negative = cytotoxicity [10] 13% [at 11.6 µM] | activity change, negative = cytotoxicity [11] 0.549% [at 11.6 µM] | activity change, negative = cytotoxicity [12] 6.55% [at 11.6 µM]
